PubChem BioAssay (NCATS)
Inconclusive results are not listed. Where a call stands in place of a potency, no number is given. Activity calls are given as the source filed them. Calls come from the whole dose curve; as a rule, active = well fitted curve in the direction sought with a large enough effect; inconclusive = small, poorly fitted or top-dose-only effect, or another doubt; inactive = no such curve, though single readings can be large; an effect the other way counts as inactive or inconclusive.

How the values were obtained:
[1] = qHTS of pediatric cancer cell lines to identify multiple opportunities for drug repurposing: Primary screen for SK-N-SH cells (AID 1347098);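 note: DMSO served as neutral control and bortezomib at 2.3 µM as positive control; nearly all actives have a fitted effect of over 65% in size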
Procedure, shortened: (§1)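 Cells (500-1,000/well) rested 5 h, then received compounds for 48 h; metabolically active cells were measured by CellTiter-Glo luminescence. Final concentrations spanned up to 46 µM (MIPE, 11-point) or 0.59 nM-46 µM (NPC, 8-point) in primary screens, 11-point in follow-ups.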

[2] = qHTS of pediatric cancer cell lines to identify multiple opportunities for drug repurposing: Primary screen for NB1643 cells (AID 1347099); note: nearly all actives have a fitted effect of over 50% in size
Procedure, shortened: (§2)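 Plated cells (500-1,000 per well, growth media) were allowed to settle for 5 hours, treated with compound dilutions for 48 hours, then lysed with CellTiter-Glo for 15 min at room temperature before luminescence reading.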

[3] = qHTS of pediatric cancer cell lines to identify multiple opportunities for drug repurposing: Primary screen for LAN-5 cells (AID 1347100); note: potency is the fitted concentration of half-maximal effect
Procedure, shortened: (§3)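 Viability after 48 h compound treatment at 37C, 500-1,000 cells/well, read as ATP luminescence with CellTiter-Glo. Primary screens used 11-point (MIPE, 0.78 nM-46 µM) or 8-point (NPC, 0.59 nM-46 µM) final concentrations; follow-up screens used 11-point dilutions.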

[4] = qHTS of pediatric cancer cell lines to identify multiple opportunities for drug repurposing: Primary screen for Rh18 cells (AID 1347102); note: nearly all actives have a fitted effect of over 65% in size
Procedure, shortened: as §3

[5] = qHTS of pediatric cancer cell lines to identify multiple opportunities for drug repurposing: Primary screen for OHS-50 cells (AID 1347103); note: nearly all actives have a fitted effect of over 40% in size
Procedure, shortened: as §1

[6] = qHTS of pediatric cancer cell lines to identify multiple opportunities for drug repurposing: Primary screen for RD cells (AID 1347104); note: nearly all actives have a fitted effect of over 55% in size
Procedure, shortened: as §2

[7] = qHTS of pediatric cancer cell lines to identify multiple opportunities for drug repurposing: Primary screen for MG 63 (6-TG R) cells (AID 1347105); note: nearly all actives have a fitted effect of over 50% in size
Procedure, shortened: as §2

[8] = qHTS of pediatric cancer cell lines to identify multiple opportunities for drug repurposing: Primary screen for control Hh wild type fibroblast cells (AID 1347106);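 note: series mostly up to about 46 µM; a drop in luminescence marks cytotoxicity and a rise apparent proliferation; nearly all actives have a fitted effect of over 55% in size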
Procedure, shortened: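 Cells (500-1,000/well) in growth media were settled 5 h at 37 degrees C, then given compounds for 48 h. Viability was read as CellTiter-Glo luminescence. Primary runs used MIPE at 11 points (0.78 nM-46 µM) and NPC at 8 points (0.59 nM-46 µM); follow-ups used 11 points.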

[9] = qHTS of pediatric cancer cell lines to identify multiple opportunities for drug repurposing: Primary screen for Rh30 cells (AID 1347107); note: series mostly up to about 46 µM; nearly all actives have a fitted effect of over 75% in size
Procedure, shortened: as §3

[10] = qHTS of pediatric cancer cell lines to identify multiple opportunities for drug repurposing: Primary screen for Rh41 cells (AID 1347108);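 note: series mostly up to about 46 µM; luminescence drop marks cytotoxic hits; nearly all actives have a fitted effect of over 70% in size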
Procedure, shortened: as §2

[11] = qHTS of pediatric cancer cell lines to identify multiple opportunities for drug repurposing: Primary screen for BT-12 cells (AID 1347101); note: nearly all actives have a fitted effect of over 25% in size
Procedure, shortened: as §1

[12] = qHTS of pediatric cancer cell lines to identify multiple opportunities for drug repurposing: Confirmatory screen for SK-N-MC cells (AID 1347111);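 note: cells exposed to compound for 48 h before the readout; nearly all actives have a fitted effect of over 70% in size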; note: potency is the fitted concentration of half-maximal effect
Procedure, shortened: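 SK-N-MC cells at 500-1,000 cells/well in growth media were pre-incubated 5 h, then exposed to compounds at 11-point dilutions for 48 h at 37 degrees C, 5% CO2. Viability was read as CellTiter-Glo luminescence.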

[13] = qHTS of pediatric cancer cell lines to identify multiple opportunities for drug repurposing: Confirmatory screen for BT-12 cells (AID 1347112); note: nearly all actives have a fitted effect of over 55% in size
Procedure, shortened: as §3

[14] = qHTS of pediatric cancer cell lines to identify multiple opportunities for drug repurposing: Confirmatory screen for DAOY cells (AID 1347114); note: nearly all actives have a fitted effect of over 65% in size
Procedure, shortened: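 Viability measured as metabolically active cells via CellTiter-Glo luminescence following 48 hours of compound exposure, 11-point dilutions in confirmatory testing. 500-1,000 cells/well plated 5 hours before dosing; controls were DMSO and 2.3 µM bortezomib.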

[15] = qHTS of pediatric cancer cell lines to identify multiple opportunities for drug repurposing: Confirmatory screen for NB-EBc1 cells (AID 1347115); note: nearly all actives have a fitted effect of over 45% in size; note: potency is the fitted concentration of half-maximal effect
Procedure, shortened: as §3

[16] = qHTS of pediatric cancer cell lines to identify multiple opportunities for drug repurposing: Confirmatory screen for A673 cells (AID 1347110); note: nearly all actives have a fitted effect of over 65% in size
Procedure, shortened: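 Viability was read as ATP luminescence (CellTiter-Glo) after 48 h of compound exposure at 37 C in A673 cells seeded at 500-1,000/well. Titrations reached 46 uM final, with 11 points in the confirmatory screen. Concentration-response curves were fitted directly.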

[17] = qHTS of pediatric cancer cell lines to identify multiple opportunities for drug repurposing: Confirmatory screen for LAN-5 cells (AID 1347113); conditions: outcome: dose series up to 45.9 µM; note: nearly all actives have a fitted effect of over 65% in size
Procedure, shortened: as §3

[18] = qHTS of pediatric cancer cell lines to identify multiple opportunities for drug repurposing: Confirmatory screen for BT-37 cells (AID 1347117); note: nearly all actives have a fitted effect of over 55% in size
Procedure, shortened: as §3

Row | SMILES | Potency [1] | Potency [2] | Potency [3] | Potency [4] | Potency [5] | Potency [6] | Potency [7] | outcome [8] | outcome [9] | Potency [10] | Potency [11] | Potency [12] | Potency [13] | Potency [14] | Potency [15] | Potency [16] | outcome [17] | Potency [18]
1 | ClCCN1CCCC1 | inactive | inactive | inactive | inactive | inactive | inactive | inactive | inactive | inactive | inactive |  |  |  |  |  |  |  | 
2 | C[C@H](N)C(=O)c1ccccc1 | inactive | inactive | inactive | inactive | inactive | inactive | inactive | inactive | inactive | inactive |  |  |  |  |  |  |  | 
3 | Nc1nc(N)nc(NC2CC2)n1 | inactive | inactive | inactive | inactive | inactive | inactive | inactive | inactive | inactive | inactive |  |  |  |  |  |  |  | 
4 | COC1CC(=C(c2cccs2)c2cccs2)C[N+](C)(C)C1 (stereo not given) | inactive | inactive | inactive | inactive | inactive | inactive | inactive | inactive | inactive | inactive |  |  |  |  |  |  |  | 
5 | O=C(O)CCCc1ccc(N(CCCl)CCCl)cc1 | inactive | inactive | 9.44 µM (active) | inactive |  | inactive | inactive | inactive | inactive | inactive | inactive | 23.3 µM (active) | inactive | inactive | 9.27 µM (active) |  |  | 
6 | O=C1c2ccccc2C(=O)c2ccccc21 | inactive | inactive | inactive | inactive | inactive | inactive |  | inactive | inactive | inactive |  |  |  |  |  |  |  | 
7 | CCCCCCC(=O)CCCCCC/C=C/C[C@@H](O)[C@H](O)[C@@](N)(CO)C(=O)O | inactive | inactive | inactive | inactive |  | inactive |  | inactive | inactive | inactive | inactive |  |  |  |  |  |  | 
8 | CN1CC[C@]23c4c5ccc(O)c4O[C@H]2[C@@H](O)CC[C@H]3[C@H]1C5 | inactive | inactive | inactive | inactive | inactive | inactive |  | inactive | inactive | inactive | inactive |  |  |  |  |  |  | 
9 | CN(C)CCc1c[nH]c2cccc(OP(=O)(O)O)c12 | inactive | inactive | inactive | inactive | inactive | inactive | inactive | inactive | inactive | inactive |  |  |  |  |  |  |  | 
10 | NCCc1ccc(O)cc1 | inactive | inactive | inactive | inactive | inactive | inactive | inactive | inactive | inactive | inactive |  |  |  |  |  |  |  | 
11 | C[C@@H](N)[C@@H](O)c1ccccc1 | inactive | inactive | inactive | inactive | inactive | inactive | inactive | inactive | inactive | inactive |  |  |  |  |  |  |  | 
12 | CC(Cc1ccccc1)NCCn1cnc2c1c(=O)n(C)c(=O)n2C (stereo not given) | inactive | inactive | inactive | inactive | inactive | inactive | inactive | inactive | inactive | inactive |  |  |  |  |  |  |  | 
13 | Nc1ccccc1C(=O)O | inactive | inactive | inactive | inactive | inactive | inactive | inactive | inactive | inactive | inactive |  |  |  |  |  |  |  | 
14 | O=P1(N(CCCl)CCCl)NCCCO1 (stereo not given) | inactive | inactive | inactive | inactive | inactive | inactive |  | inactive | inactive | inactive | inactive | inactive | inactive |  | inactive | inactive | inactive | inactive
15 | CCC(C)(C)c1ccc(O)cc1 | inactive | inactive | inactive | inactive |  | inactive | inactive | inactive | inactive | inactive | inactive |  |  |  |  |  |  | 
16 | CCC1(c2ccccc2)C(=O)N(COC)C(=O)N(COC)C1=O | inactive | inactive | inactive | inactive | inactive | inactive |  | inactive | inactive | inactive | inactive |  |  |  |  |  |  | 
17 | COc1cc(OC)c(OC)cc1C=O | inactive | inactive | inactive | inactive | inactive | inactive |  | inactive | inactive | inactive |  |  |  |  |  |  |  | 
18 | c1ccc2c(c1)sc1ccccc12 | inactive | inactive | inactive | inactive | inactive | inactive |  | inactive | inactive | inactive |  |  |  |  |  |  |  | 
19 | CC(=O)OCC1=C(C(=O)O)N2C(=O)[C@@H](N)[C@H]2SC1 | inactive | inactive | inactive | inactive | inactive | inactive |  | inactive | inactive | inactive | inactive |  |  |  |  |  |  | 
20 | O=C1CN=C(c2ccccc2)c2cc([N+](=O)[O-])ccc2N1 | inactive | inactive | inactive | inactive | inactive | inactive | inactive | inactive | inactive | inactive |  |  |  |  |  |  |  | 
21 | Cc1ncsc1CCCl | inactive | inactive | inactive | inactive | inactive | inactive | inactive | inactive | inactive | inactive |  |  |  |  |  |  |  | 
22 | COc1ccc2c(c1OC)C(=O)O[C@H]2[C@@H]1c2cc3c(cc2CCN1C)OCO3 | inactive | inactive | inactive | inactive | inactive | inactive | inactive | inactive | inactive | inactive |  |  |  |  |  |  |  | 
23 | CNC(C)(C)Cc1ccccc1 | inactive | inactive | inactive | inactive | inactive | inactive |  | inactive | inactive | inactive |  |  |  |  |  |  |  | 
